Measurements as given in PubChem BioAssay (EPA / NIEHS).
“And” between values parts separate entries of the source, which are not always exact repeats. Identical values can stand only once. A structure can be active in one record and inactive in another. The source made the active and inactive calls. Rule for the calls: active = hit-call score of the fitted dose curve at least 0.9, where 1 is the maximum; inactive = score below 0.9.

Read-out: Interleukin-8 (IL8), CXCL8 (gene 3576)
Experiment: BSK_IMphg_IL8: BioMAP Diversity Plus: IMphg Assay for Interleukin-8 (IL8) Biomarker Activity (AID 2284277)
Settings: primary human endothelial cells with macrophages
Experimental: BSK_IMphg is a cell-based, multiplexed-readout assay that uses venular endothelial cells and macrophages, a human vascular primary cell, with measurements taken at 24 hours after chemical dosing in a microplate: 96-well plate.BSK_IMphg_IL8 is an assay component measured in the BSK_IMphg assay. It measures IL-8 antibody related to regulation of gene expression using ELISA technology.Data from the assay component BSK_IMphg_IL8 was analyzed at the endpoint, BSK_IMphg_IL8, in the positive analysis fitting direction relative to DMSO as the negative control and baseline of activity. Using a type of binding reporter, gain or loss-of-signal activity can be used to understand protein changes. To generalize the intended target to other relatable targets, this assay endpoint is annotated to the 'cytokine' intended target family, where the subfamily is 'interleukins'.
The levels of cell surface (or secreted, indicated by the prefix "s") biomarker endpoints were measured by ELISA. Overt cytotoxicity to cells in confluent adherent cultures (all systems other than the BT system) was assessed by measuring total protein levels using sulforhodamine B (SRB) staining in parallel cultures at the time of biomarker measurements, indicated as SRB endpoints. For proliferation assays for adherent cell types, individual cell types are cultured at sub-confluence and relative cell numbers quantified by SRB staining at time points optimized for each system (48 h: 3C and CASM3C systems; 72 h: BT and HDF3CGF systems; 96 h: SAg system). SRB was performed by staining cells with 0.1% SRB after fixation with 10% TCA and reading wells at 560 nm.Viability and proliferation of PBMC (T cells) was quantified by Alamar Blue reduction for the SAg and BT systems. For PBMC viability (referred to as PBMC Cytotoxicity within the assay endpoint names), cells were plated (75,000/well in a 96-well plate) and then chemical samples added for 1 h before addition of activators, SEB and TSST-1 (20 ng/mL final concentration each). Cells were incubated for 90 h. Then, Alamar Blue (20 uL/well) (Invitrogen, Cat DAL1100) was added for 6 h, and the plates were read with a fluorescence microplate reader at 546/580 nm (excitation/emission). For PBMC proliferation, cells were plated and activated as above but incubated for only 16 h prior to addition of Alamar Blue. Plates were read after 6 h.

Row | Structure (SMILES) | outcome | AC50
1 | OCC(F)(F)C(F)(F)C(F)(F)C(F)(F)C(F)(F)C(F)(F)C(F)(F)C(F)(F)C(F)(F)C(F)(F)C(F)(F)F | inactive | 0.216 µM (active)
2 | O=C(CC(=O)C(F)(F)C(F)(F)C(F)(F)F)c1cccs1 | inactive | 22.4 µM (active)
3 | O=P(O)(O)CCC(F)(F)C(F)(F)C(F)(F)C(F)(F)C(F)(F)C(F)(F)C(F)(F)C(F)(F)F | inactive | 40.1 µM (active)
4 | O=P(O)(O)CCC(F)(F)C(F)(F)C(F)(F)C(F)(F)C(F)(F)C(F)(F)F | inactive | 
5 | O=C(O)CCC(F)(F)C(F)(F)C(F)(F)C(F)(F)C(F)(F)C(F)(F)F |  | 14.2 µM (active) and 23 µM (active) and 17.1 µM (active)
6 | O=C(O)CCC(F)(F)C(F)(F)C(F)(F)C(F)(F)C(F)(F)F | inactive | 
7 | O=C(O)C(F)(F)OC(F)(F)C(F)(F)OC(F)(F)C(F)(F)OC(F)(F)C(F)(F)C(F)(F)C(F)(F)F |  | 54.2 µM (active) and 7.06 µM (active)
8 | C=CC(=O)OCCC(F)(F)C(F)(F)C(F)(F)C(F)(F)C(F)(F)C(F)(F)C(F)(F)C(F)(F)F | inactive | 
9 | CN(CCO)S(=O)(=O)C(F)(F)C(F)(F)C(F)(F)C(F)(F)C(F)(F)C(F)(F)C(F)(F)C(F)(F)F | inactive | 
10 | O=S(=O)(O)C(F)(F)C(F)(F)C(F)(F)C(F)(F)C(F)(F)C(F)(F)C(F)(F)C(F)(F)C(F)(F)C(F)(F)F | inactive | 12.2 µM (active)
11 | CN(Cc1cnc2nc(N)nc(N)c2n1)c1ccc(C(=O)N[C@@H](CCC(=O)O)C(=O)O)cc1 | inactive | 
